In the supplement of paper PMC7380943:

Legend:
[1] = system: CLZ3 (HCA2 human fibroblast dual HR-NHEJ reporter); experiment: NHEJ repair efficiency (GFP+ cells) relative to control (log10 fold); higher = more non-homologous end joining; details: 5 µM; doxycycline 0.5 ug/mL
[2] = system: CLZ3 (HCA2 human fibroblast dual HR-NHEJ reporter); experiment: HR repair efficiency (tdTomato+ cells) relative to control (log10 fold); higher = more homologous recombination; details: 5 µM; doxycycline 0.5 ug/mL
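For HR repair efficiency (tdTomato+ cells) relative to control in this document: compound given one day before doxycycline, which switches on I-SceI endonuclease expression to create double-strand breaks within the integrated reporter.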
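For NHEJ repair efficiency (GFP+ cells) relative to control in this document: compound given one day ahead of doxycycline, which switches on I-SceI endonuclease to cut the chromosomally integrated reporter and create DSBs.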

Row | SMILES | NHEJ repair efficiency (log10) [1] | HR repair efficiency (log10) [2]
1 | CC1(C)CC[C@]2(C(=O)O)CC[C@]3(C)C(=CC[C@@H]4[C@@]5(C)CC[C@H](O)[C@@](C)(CO)[C@@H]5CC[C@]43C)[C@@H]2C1 [Hederagenin] | -0.021 | -0.0988
2 | O=C(/C=C/c1ccc(O)c(O)c1)O[C@H](Cc1ccc(O)c(O)c1)C(=O)O [Rosmarinicacid] | -0.275 | -0.328
3 | COc1cc(OC)c(CCC(=O)c2ccc(O)cc2)c(OC)c1 | -0.0337 | 0.0988
4 | Oc1cc(O)c2cc(O)c(-c3ccc(O)c(O)c3)[o+]c2c1 [Cyanidin Chloride] | -0.0642 | 0.00943
5 | CC1(C)CC[C@]2(C(=O)O)CC[C@]3(C)C(=CC[C@@H]4[C@@]5(C)CC[C@H](O[C@@H]6O[C@H](C(=O)O)[C@@H](O)[C@H](O[C@@H]7OC[C@@H](O)[C@H](O)[C@H]7O)[C@H]6O)C(C)(C)[C@@H]5CC[C@]43C)[C@@H]2C1 [Momordin Ic] | 0.0282 | -0.203
6 | CC1(C)CC[C@]2(C(=O)O)CC[C@]3(C)C(=CC[C@@H]4[C@@]5(C)C[C@@H](O)[C@H](O)C(C)(C)[C@@H]5CC[C@]43C)[C@@H]2C1 [Maslinic Acid] | -0.0568 | -0.0914
7 | CC[C@H](CC[C@@H](C)[C@H]1CC[C@H]2[C@@H]3CC=C4C[C@@H](O)CC[C@]4(C)[C@H]3CC[C@]12C)C(C)C [β-Sitosterol] | 0.038 | 0.098
8 | COc1cc2c(cc1O)C[C@H]1c3cc(O)c(OC)cc3CC[N@@+]1(C)C2 [Phellodendrine] | 0.199 | -0.099
9 | O=C(/C=C/c1ccc(O)c(O)c1)O[C@@H]1CC(O)(C(=O)O)C[C@@H](OC(=O)/C=C/c2ccc(O)c(O)c2)C1O (stereo not given in full) [Isochlorogenic acid A] | 0.0485 | 0.0109
10 | C[C@@H]1CC[C@]2(C(=O)O[C@@H]3O[C@H](CO)[C@@H](O)[C@H](O)[C@H]3O)CC[C@]3(C)C(=CC[C@@H]4[C@@]5(C)CC[C@H](O)[C@@](C)(CO)[C@@H]5CC[C@]43C)[C@@H]2[C@]1(C)O [Pedunculoside] | 0.0473 | 0.237
11 | Cc1c(O)c(C)c2c(c1O)C(=O)C[C@@H](c1ccc(O)cc1)O2 [Farrerol] | -0.0045 | 0.437
12 | OCCc1ccc(O)c(O)c1 [Hydroxytyrosol] | 0.0571 | 0.228
13 | COc1cc2c(c(OC)c1OC)-c1c(cc3c(c1OC)OCO3)C[C@H](C)[C@@](C)(O)C2 [Schizandrol B] | -0.0319 | -0.132
14 | COc1cc(-c2oc3cc(O)cc(O)c3c(=O)c2O[C@@H]2O[C@H](CO)[C@@H](O)[C@H](O)[C@H]2O[C@@H]2O[C@@H](C)[C@H](O)[C@@H](O)[C@H]2O)ccc1O [Isorhamnetin 3-O-Neohesperoside] | -0.0528 | -0.0275
15 | N[C@@H](Cc1ccc(O)c(O)c1)C(=O)O [Levodopa] | 0.0328 | 0.0905
16 | COc1cc(CNC(=O)CCCC/C=C/C(C)C)ccc1O [Capsaicin] | -0.0748 | -0.0984
17 | O=C(O)CCC(=O)O [Succinic acid] | 0.006 | 0.102
18 | Oc1cc(O)c2c(c1)OC(c1ccc(O)c(O)c1)C(OC1(c3ccc(O)c(O)c3)Oc3cc(O)cc(O)c3C(O)C1O)C2 (stereo not given) [Procyanidins] | 0.0386 | 0.123
19 | COc1c(O[C@@H]2O[C@H](C(=O)O)[C@@H](O)[C@H](O)[C@H]2O)cc(O)c2c(=O)cc(-c3ccccc3)oc12 [Wogonoside] | -0.0783 | -0.00302
20 | COc1ccc(-c2oc3cc(O)cc(O)c3c(=O)c2O)cc1 [Kaempferide] | -0.0948 | -0.167

Row | SMILES | NHEJ repair efficiency (log10) [1] | HR repair efficiency (log10) [2]
21 | C[C@@H]1O[C@@H](Oc2c(-c3ccc(O)c(O)c3)oc3cc(O)cc(O)c3c2=O)[C@H](O)[C@H](O)[C@H]1O [Quercitrin] | -0.0507 | 0.0282
22 | COc1c(O)cc2oc(-c3ccccc3)cc(=O)c2c1O [Oroxylin-A] | -0.22 | 0.0535
23 | COc1ccc([C@@H]2OC[C@H]3[C@@H]2CO[C@@H]3c2ccc3c(c2)OCO3)cc1OC [Fargesin] | 0.0593 | 0.116
24 | O=c1c(O)c(-c2cc(O)c(O)c(O)c2)oc2cc(O)cc(O)c12 [Myricetin] | 0.0547 | 0.02
25 | C=C(C)[C@@H]1CC[C@]2(C(=O)O[C@@H]3O[C@H](CO[C@@H]4O[C@H](CO)[C@@H](O[C@@H]5O[C@@H](C)[C@H](O)[C@@H](O)[C@H]5O)[C@H](O)[C@H]4O)[C@@H](O)[C@H](O)[C@H]3O)CC[C@]3(C)[C@H](CC[C@@H]4[C@@]5(C)CC[C@H](O[C@@H]6OC[C@H](O)[C@H](O)[C@H]6O[C@@H]6O[C@@H](C)[C@H](O)[C@@H](O)[C@H]6O)[C@@](C)(CO)[C@@H]5CC[C@]43C)[C@@H]12 [Anemoside B4] | -0.0464 | 0.0526
26 | Cc1c(S(=O)(=O)O)oc2c1C(=O)C(=O)c1c-2ccc2c1CCCC2(C)C [Tanshinone Iia Sodium Sulfonate] | 0.0248 | 0.126
27 | COc1cc2c(c(O)c1OC)-c1c(cc(OC)c(OC)c1OC)C[C@@H](C)[C@@H](C)C2 [Schisanhenol] | -0.161 | -0.0391
28 | C[C@@H]1O[C@@H](OC[C@H]2O[C@@H](OCCc3ccc(O)c(O)c3)[C@H](O)[C@@H](O)[C@@H]2OC(=O)/C=C/c2ccc(O)c(O)c2)[C@H](O)[C@H](O)[C@H]1O [Forsythoside A] | 0.0797 | 0.189
29 | COc1ccc2c(c1O)-c1c(O)c(OC)cc3c1[C@H](C2)[N+](C)(C)CC3 [Magnoflorine iodide] | 0.122 | -0.0243
30 | COc1cc2oc(=O)ccc2c(OC)c1C[C@@H](O)C(C)(C)O [Toddalolactone] | 0.0484 | 0.018
31 | O=C(O[C@@H]1Cc2c(O)cc(O)cc2O[C@H]1c1cc(O)c(O)c(O)c1)c1cc(O)c(O)c(O)c1 [(-)Gallocatechin gallate] | -0.12 | 0.0198
32 | C[C@@H]1CC[C@@]2(OC1)O[C@H]1C[C@H]3[C@@H]4CC=C5C[C@@H](O)C[C@@H](O)[C@]5(C)[C@H]4CC[C@]3(C)[C@H]1[C@@H]2C [Ruscogenin] | -0.0127 | 0.181
33 | C[C@H]1O[C@@H](O[C@H]2CC[C@@]3(C)[C@@H](CC[C@]4(C)[C@@H]3C=C[C@]35OC[C@@]6(CCC(C)(C)C[C@H]63)[C@@H](O)C[C@]54C)[C@]2(C)CO)[C@H](O)[C@@H](O[C@@H]2O[C@H](CO)[C@@H](O)[C@H](O)[C@H]2O)[C@H]1O [Saikosaponin a] | -0.305 | -0.315
34 | CC1(C)CC[C@]2(C(=O)O[C@@H]3O[C@H](CO)[C@@H](O)[C@H](O)[C@H]3O)CC[C@]3(C)C(=CC[C@@H]4[C@@]5(C)CC[C@H](O[C@@H]6O[C@H](C(=O)O)[C@@H](O)[C@H](O)[C@H]6O[C@@H]6O[C@H](CO)[C@@H](O)[C@H](O)[C@H]6O)C(C)(C)[C@@H]5CC[C@]43C)[C@@H]2C1 [Chikusetsusaponin V] | 0.0351 | 0.0384
35 | O=c1ccc2ccc(O)cc2o1 [Umbelliferone] | 0.115 | 0.269
36 | COc1c2ccoc2c(OC[C@@H](O)C(C)(C)O)c2oc(=O)ccc12 [Byakangelicin] | 0.0236 | -0.0476
37 | CO[C@]1(CC[C@H](C)CO[C@@H]2O[C@H](CO)[C@@H](O)[C@H](O)[C@H]2O)O[C@H]2C[C@H]3[C@@H]4CC[C@@H]5C[C@@H](O[C@@H]6O[C@H](CO)[C@H](O)[C@H](O)[C@H]6O[C@@H]6O[C@H](CO)[C@@H](O)[C@H](O)[C@H]6O)CC[C@]5(C)[C@H]4CC[C@]3(C)[C@H]2[C@@H]1C [Anemarsaponin E] | 0.0103 | -0.0664
38 | C=C(C)[C@@H]1CC[C@]2(C)CC[C@]3(C)[C@H](CC[C@@H]4[C@@]5(C)CC[C@H](O)C(C)(C)[C@@H]5CC[C@]43C)[C@@H]12 [Lupeol] | 0.0011 | 0.06
39 | O=C(O)c1cc(O)c2c(c1)[C@H]([C@H]1c3cc(C(=O)O)cc(O)c3C(=O)c3c(O[C@@H]4O[C@H](CO)[C@@H](O)[C@H](O)[C@H]4O)cccc31)c1cccc(O[C@@H]3O[C@H](CO)[C@@H](O)[C@H](O)[C@H]3O)c1C2=O [Sennoside A] | 0.0438 | 0.131
40 | COC(=O)C1=CO[C@@H](O[C@@H]2O[C@H](CO)[C@@H](O)[C@H](O)[C@H]2O)[C@@H]2[C@@]3(C)O[C@H]3[C@@H](O)[C@]12O [Sesamoside] | -0.0395 | -0.1
